Data on 40 compounds can be found in PubChem BioAssay (Tox21).

Structures are written as SMILES. Results filed as inconclusive are left out. Entries that show only a call come without a potency. A number with no mark means an inactive call. Activity calls are given as the source filed them. Calls come from the whole dose curve; as a rule, active = well fitted cell-killing curve with a large enough effect in the repeat runs; inconclusive = weak or mixed curves, or effect the other way; inactive = no such curve, though single readings can be large or run the other way.

A short description of this assay: Caspase-3/7 induction in CHO-K1 cells by small molecules, qHTS cell viability counter screen (AID 1346979). Note: nearly all actives have a fitted effect of over 35% in size. The following applies: CellTiter-Fluor fluorescence, 17 h; series mostly up to 92.4 µM. From the text:
National Center for Advancing Translational Sciences [NCATS]
NIH Chemical Genomics Center [NCGC]
U.S. Environmental Protection Agency [EPA]
National Institutes of Environmental Health Sciences [NIEHS]
National Toxicology Program [NTP]
U.S. Food and Drug Administration [FDA]
Apoptosis is a process of programmed cell death and plays a central role in the development of multicellular organisms. It is a highly regulated process and induces cell death by activating caspases, which are the members of cysteine aspartic acid-specific protease (caspase) family. Caspases involved in apoptosis are classified by their mechanism of action as initiator caspases (caspase-2, -8, -9 and -10) and executioner caspases (caspase-3, -6, and -7). Inhibition of apoptosis results in number of cancers, autoimmune diseases, inflammatory diseases and viral infection. To identify small molecule compounds that induce apoptosis, a homogeneous, luminescent Caspase-Glo 3/7 assay was used. Wild type CHO-K1 cells were used to screen Tox21 libraries for identifying caspase-3/7 activity inducers. Also cytotoxicity of the compounds was tested in parallel by measuring the cell viability using CellTiter-Fluor assay system in the same wells.
Tox21 Assay Protocol Summary:
CHO-K1 cells were dispensed at 1,500 per well in 5uL of culture medium into white solid bottom 1536-well plates (Corning Life Sciences, Corning, NY) using a Multidrop Combi (Thermo Scientific, Waltham, MA) dispenser. The assay plates were incubated at 37 C and 5% CO2 for 5hr, and then 23nL of compounds dissolved in DMSO and positive control were transferred using a Pintool station (Wako, San Diego, CA). The assay plates were incubated at 37C and 5% CO2 for 17hr. For cytotoxicity read, after 16hr incubation at 37C, 1uL CellTiter-Fluor reagent (Promega Corporation, Madison, WI) was added to each well of the assay plates using Flying Reagent Dispenser (FRD, Aurora Discovery, San Diego, CA). After 1hr incubation at 37C and 5% CO2, the fluorescence signal was quantified using a ViewLux plate reader (PerkinElmer, Shelton, CT).
In general terms: qHTS replaces the single test concentration by a dilution series.
On to `CCC(C(=O)OCCN1CCOC(c2ccccc2)C1C)c1ccccc1` (stereo not given), for which the Potency entry is “inactive”.
Same read-out and setting: the entry for `Cc1ccc(C(=O)O)cc1[N+](=O)[O-]` is “inactive”; for `CCOc1cccc(N)c1` it is “inactive”.
Take `C=CCCCCCCCC`: the Potency entry is “inactive”.
In the case of `COc1ccc(CCO)cc1`, the Potency entry is “inactive”.
On the same count and under the same terms, the entry for `CC(C)OC(=O)CCC(=O)OC(C)C` is “inactive”.
Regarding `N[C@@H](Cc1ccc(O)cc1)C(=O)O`, the activity change, negative = cytotoxicity was 1.62% [at 8.39 µM].
On to `O=Cc1ccccc1Cl`, for which the Potency result was “inactive”.
As to `CC1(C)Oc2ccc(C#N)cc2[C@@H](N2CCCC2=O)[C@@H]1O`, the Potency entry is “inactive”.
On the same count and under the same terms, the value for `C=CC/C=C/C` was “inactive”; that for `CCN(CC)CCN` was “inactive”; that for `CC(N)CCCC(C)(C)O` (stereo not given) was “inactive”.
`CCc1occc(=O)c1O`: the Potency result is “inactive”.
For `CC(C)c1ccc(C=O)cc1`, the Potency result is “inactive”.
As to `CC(C)(CO)C(O)C(=O)NCCCO` (stereo not given), the Potency entry was “inactive”.
For the compound `CCOc1ccccc1OCC1CNCCO1` (stereo not given), the Potency entry is “inactive”.
`CCC(C)C(C)=O` (stereo not given): the Potency result was “inactive”.
Same read-out and setting: the entry for `O=C1OCCO1` is “inactive”; for `c1ccc2c(CC3=NCCN3)cccc2c1` it is “inactive”.
`CC(C)C1OCCN1CCOC(=O)NCCCCCCNC(=O)OCCN1CCOC1C(C)C` (stereo not given): the Potency entry was “inactive”.
Turning to `CCC(=O)c1c(O)cc(O)cc1O`, the Potency result was “inactive”.
`CCCC(CC)c1ccccc1` (stereo not given): the Potency result is “inactive”.
For `C/C=C(\C)C(C)=O`, the Potency result is “inactive”.
On the same count and under the same terms, the entry for `O=C1CCC(=O)N1Cl` is “inactive”; for `C=Cc1ccc(C(C)(C)C)cc1` it is “inactive”; for `Nc1nc(-c2ccccc2)c(Br)c(=O)[nH]1` it is “inactive”.
On to `CCCCCCCCCCCCCCC(=O)NC(CO)CCCCCCCCCCCCCC` (stereo not given), for which the Potency result was “inactive”.
With `CC(=O)CC(=O)Nc1ccc(C)cc1C`, the Potency entry is “inactive”.
Still for that read-out and setting: the entry for `CC(=O)C1C(=O)C=C(C)OC1=O` (stereo not given) is “inactive”.
For `CC1(C)CC(OC(=O)CCCCCCCCC(=O)OC2CC(C)(C)NC(C)(C)C2)CC(C)(C)N1`, the activity change, negative = cytotoxicity is -1.35% [at 19 µM].
As to `COC(=O)CCCCC(=O)O`, the Potency entry was “inactive”.
Same read-out and setting: the value for `CC(C)NCC(O)c1ccc2ccccc2c1` (stereo not given) was “inactive”.
As for `CC/C(C)=N\O[Si](C)(O/N=C(\C)CC)O/N=C(\C)CC`, the Potency entry is “inactive”.
Same read-out and setting: the entry for `O=C(CCCl)NCCc1ccccc1` is “inactive”.
On the same count and under the same terms, the entry for `CO[Si](CCCn1c(=O)n(CCC[Si](OC)(OC)OC)c(=O)n(CCC[Si](OC)(OC)OC)c1=O)(OC)OC` is “inactive”; for `CCNC(=O)NCc1cccc(Cl)c1` it is “inactive”; for `COc1cc(/C=C/C(N)=O)cc(OC)c1OC` it is “inactive”.
Turning to `Cn1nnc2c(C(N)=O)ncn2c1=O`, the Potency result was “inactive”.
On the same count and under the same terms, the entry for `CCC[C@@H]1C[C@@H](C(=O)N[C@@H]([C@H]2O[C@H](SC)[C@H](O)[C@@H](O)[C@H]2O)[C@@H](C)O)N(C)C1` is “inactive”; for `COCCc1ccccn1` it is “inactive”.
